PubChem BioAssay AID651602 (The Scripps Research Institute Molecular Screening Center, 2012)
The campaign covered roughly 360,000 compounds. About 950 (0.26%) were called active. Shown is part of a subset that was picked to be rich in actives. Values without a mark were called inactive. No stated cut-off is given here; in the data, active means inhibition above about 11%; inactive means the rest.

Test: growth loss of phage-infected E. coli, primary screen, RecBCD inhibitor project, absorbance, with phage, HTS (AID 651602)
Conditions: at 11.9 µM, stronger effect = higher value
With `COc1ccc(S(=O)(=O)Nc2ccc3c(c2)C(=O)N([C@H](C)CO)C[C@H](C)[C@@H](CN(C)C)OCCCC[C@H](C)O3)cc1` the inhibition was 2.32%. In the case of `C=CC1=C(C(=O)O)N2C(=O)[C@@H](NC(=O)/C(=N/OCC(=O)O)c3csc(N)n3)[C@H]2SC1`, the inhibition was 102% (active). In the case of `COCc1[nH]nc2c1C(c1ccccc1)N(c1ccccc1)C2=O` (stereo not drawn), the inhibition was 1.43%. In the case of `CN1C(=O)C(Br)(Br)CC1c1cccnc1` (stereo not drawn), the inhibition was 2.07%. In the case of `O=C(NN=Cc1ccco1)C(=O)Nc1ccc(Cl)c([N+](=O)[O-])c1`, the inhibition was 1.23%. `CC(C)[C@@H](C)/C=C/[C@@H](C)[C@H]1CC[C@@H]2[C@]1(C)CCC1[C@]23C=C[C@]2(C[C@@H](O)CC[C@]12C)N(c1ccc([N+](=O)[O-])cn1)O3` (stereo partly drawn) showed an inhibition of -0.39%. Compound `CC[C@H](C)[C@H]1CNC(=O)C(=O)N1CC1CCN(CCc2ccc(OC)c(OC)c2)CC1` has an inhibition of 1.03%. Compound `COc1cccc(NC(=O)N(C)C[C@@H]2OCc3cn(nn3)CCCC(=O)N([C@@H](C)CO)C[C@H]2C)c1` has an inhibition of 1.68%. `Cc1cccc(NC(=O)CCn2c(=O)oc3ccccc32)c1` showed an inhibition of 0.64%. Compound `CC(C)Oc1ccc(/C=N/NC(=O)c2nnn(-c3nonc3N)c2CN(C)C2CCCCC2)cc1` has an inhibition of 2.44%. Work on `CCCOc1ccc(Cl)cc1Nc1nc(NCCO)nc(N2CCCC2)n1` yielded an inhibition of 0.63%. `CC1CCN(C(=O)Cn2cc(C(=O)c3ccco3)c3ccccc32)CC1` gave an inhibition of 2.64%. For `Cc1cccc(NC(=O)Cn2cc(C(=O)c3ccco3)c3ccccc32)c1`, the inhibition was 16.3% (active). Work on `CC(C)CNc1cccc2c1S(=O)(=O)N[C@H](CC(C)C)CO2` yielded an inhibition of 2%. In the case of `CC(C)c1ccc(NC(=O)CCN2C(=O)c3ccc([N+](=O)[O-])cc3C2=O)cc1`, the inhibition was -0.16%. With `COC(=O)c1c(-c2ccc(OC)cc2)c2c(c3c4cc(OC)ccc4n(S(=O)(=O)c4ccc(F)cc4)c13)C(=O)N(C)C2` the inhibition was 2.25%. With `N#Cc1ccccc1NC(=O)COc1c(Br)cc(Br)c2cccnc12` the inhibition was -0.78%. `OC(c1ccc(Cl)cc1)c1ncc(-c2ccc(Cl)cc2)[nH]1` (stereo not drawn) gave an inhibition of 7.68%. Work on `O=C(CSc1ccc(-c2ccc(-n3cccn3)cc2)nn1)Nc1ccc([N+](=O)[O-])cc1` yielded an inhibition of -0.99%. `COC(=O)c1cc2c(c3c4cc(F)ccc4n(S(=O)(=O)c4ccccc4)c13)C(=O)N(Cc1ccccc1OC)C2` gave an inhibition of 0.23%. Work on `Cc1sc2nc(CSCC(=O)Nc3c(Cl)cccc3Cl)[nH]c(=O)c2c1C` yielded an inhibition of -1.33%. With `COCCCNC(=O)C[C@H]1C[C@@]2(C(=O)OC)C(=C[C@H](C(C)(C)C)O[C@@H]2C)N(Cc2ccc3c(c2)OCO3)C1=O` the inhibition was 0.08%. `COc1cccc(-c2cnc(C(O)c3ccccc3OC)[nH]2)c1` (stereo not drawn) gave an inhibition of -1.64%. In the case of `O=C(COc1cc(Cl)c(Cl)cc1Cl)NCCc1ccccn1`, the inhibition was -0.15%. For `ON=C1/C(=N\O)CC2(C/C1=N/O)OCCO2`, the inhibition was 13.7% (active). With `CC1(C(=O)NS(=O)(=O)c2ccccc2)CCN1C(=O)c1ccccc1` (stereo not drawn) the inhibition was 2.52%. For `Cc1cn(C2C=CC(CO)O2)c(=O)[nH]c1=O` (stereo not drawn), the inhibition was 19.9% (active). For `Nc1nonc1-n1nnc(C(=O)N/N=C/c2cc(Br)ccc2O)c1CSC1=NCCS1`, the inhibition was 11.6% (active). For `O=C(NS(=O)(=O)c1cccs1)[C@H]1O[C@@H](n2ccc(=O)[nH]c2=O)[C@H](O)[C@@H]1O`, the inhibition was 3.33%. `O=C(NCc1ccccc1)[C@H]1CCCN1C(=O)[C@H]1CCCN1C(=O)c1cc(F)cc(F)c1` gave an inhibition of 2.09%. Work on `O=C(NCc1ccccc1)[C@H]1CCCN1C(=O)[C@@H]1CCCN1C(=O)c1ccc(Cl)cc1Cl` yielded an inhibition of 1.72%. In the case of `CC1(C(=O)NS(=O)(=O)c2ccccc2)CCN1C(=O)C/C=C/c1ccccc1` (stereo not drawn), the inhibition was 13.4% (active). In the case of `NC(=O)c1ncn([C@@H]2O[C@H](C(=O)O)[C@@H](O)[C@H]2O)n1`, the inhibition was 0.63%. Compound `Cc1cc2c(nc1C)CCCN2C` has an inhibition of 1.32%. For `CCOc1ccc(Cn2nnc(C(=O)Nc3ccc(OC)cc3OC)c2N)cc1`, the inhibition was 10.9% (active). In the case of `Cc1cc(OC(=O)NCCc2ccc(F)cc2)ccc1F`, the inhibition was 1.19%. Compound `CC(C)=CC(=O)Nc1nnc(-c2ccc(F)cc2)s1` has an inhibition of 1.99%. For `CC(=O)c1ccc(S(=O)(=O)NCC2CCN(C(=O)C(=O)c3cccs3)CC2)cc1`, the inhibition was 2.71%. With `COC(=O)N/N=C/c1c[n+]([O-])c2ccccc2[n+]1[O-]` the inhibition was 37.5% (active). For `O=C1CCC(=O)N(O)CCCCCNC(=O)CCC(=O)N(O)CCCCCNC(=O)CCC(=O)N(O)CCCCCN1`, the inhibition was 23.5% (active). `O=C(Nc1ccc(Cl)c(Cl)c1)N1CC=C(c2ccccc2)CC1` showed an inhibition of 3.32%. For `CC1=C(C/C=C(\C)CCCC(C)CCCC(C)CCCC(C)C)C(=O)c2ccccc2C1=O` (stereo not drawn), the inhibition was 99.2% (active). In the case of `Cc1ccc(-c2cnc(C(O)c3cc(Cl)cc(Cl)c3)[nH]2)cc1` (stereo not drawn), the inhibition was 17.1% (active). In the case of `COC(=O)c1cc2c(c3c4ccccc4n(S(=O)(=O)c4cccc(C)c4)c13)C(=O)N(Cc1ccccc1)C2`, the inhibition was 5.66%. Compound `COc1ccccc1-c1ccc([C@@H]2C[C@H]3[C@H](CON3C)CN2S(=O)(=O)c2cc(Cl)cc(Cl)c2)cc1` has an inhibition of 3.4%. With `O=C(NN=Cc1ccccc1O)NN=Cc1ccccc1O` the inhibition was 12.4% (active). `CC(C)(C)C(c1nc2ccccc2[nH]1)n1c(Cc2csc3ccccc23)nc2ccccc21` (stereo not drawn) showed an inhibition of -0.16%. `OC(c1ccccc1)(c1ccccc1)C1CCN(CCCOc2ccc(-c3ccsc3)cc2)CC1` showed an inhibition of -2.69%. Compound `COCCNC(=S)N(CCc1c(C)[nH]c2ccc(C)cc12)Cc1cccnc1` has an inhibition of 2.3%. For `O=S1(=O)c2ccc(Br)cc2-n2nncc2CN1Cc1cccc(Cl)c1`, the inhibition was -0.4%. `O=C(CC(=O)N/N=C\c1cccc(Cl)c1Cl)NCc1ccccc1` showed an inhibition of 3.05%. For `CCOC(=O)c1ccc(NC(=O)CS(=O)(=O)c2cn(CC)c3ccccc23)cc1`, the inhibition was 0.46%. In the case of `CN[C@H]1C[C@H]2c3[nH]c4c(-c5ccccc5)cccc4c3CCN2C(=O)[C@H]1[C@H](C)O`, the inhibition was 1.58%.
